Test results reported in PubChem BioAssay (NCI).
About 83,000 compounds went through this panel and 20% of them were active in at least one assay; those are over-represented in the sample as a whole.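 Step 1: grow cells in 96-well plates. Step 2: add test compound at a single concentration. Step 3: incubate 48 h. Step 4: record percent growth.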 Activity calls are given as the source filed them. How the source made its calls: active means growth percent below 10; inactive means the rest.

tested on: NCI-H322M lung; assay: NCI-60 one-dose screen, 48 h (100 = growth as untreated, 0 = no growth, -100 = all killed); details: 10 µM unless noted

Structure (SMILES) | growth
COc1cc(C=O)ccc1OC1OC(COC(C)=O)C(OC(C)=O)C(OC(C)=O)C1OC(C)=O (stereo unspecified) | 120% (inactive)
CC1=CCC(OC(=O)C(C)(O)CCC(O)(C(=O)OC2(C)C=CC(O)(C(C)C)CC2)C(C)C)(C(C)C)CC1 (stereo unspecified) | 99.1% (inactive)
CC(=O)Nc1cccc(-c2ccc3c(c2)NC(=O)/C3=C\c2ccc[nH]2)c1 | 40.9% (inactive)
CC(C)(C)c1ccc(NS(=O)(=O)c2ccc3nc(NC(=O)c4cnccn4)[nH]c3c2)cc1 | 41.9% (inactive)
CC(C)(C)c1cc(/C=N/NC(=O)c2ccccc2NC(=O)c2cccs2)c(O)c(C(C)(C)C)c1 | 39.1% (inactive)
C#CCNC(=O)[C@H](Cc1ccccc1)NC(=O)[C@]12CC[C@@H](C(=C)C)[C@@H]1[C@H]1CC[C@@H]3[C@@]4(C)CCC(=O)C(C)(C)[C@@H]4CC[C@@]3(C)[C@]1(C)CC2 | 69.9% (inactive)
CCCCCCNC(=O)Oc1ccc(/C(=C(\C)c2ccccc2)c2ccc(OCCCN(C)C)cc2)cc1 | 75.2% (inactive)
CC(=O)Nc1ccc(-c2ccc3c(c2)NC(=O)/C3=C\c2ccc[nH]2)cc1 | 64.5% (inactive)
CCCCOc1ccc(/C=N/Nc2cc(C)nc3ccc(Br)cc23)cc1 | 76.9% (inactive)
COc1cc(/C(C)=C(\c2ccc(Cl)cc2)c2ccc(OCCN(C)C)cc2)ccc1F | 69% (inactive)
O=C(/C=C/c1ccc(Cl)cc1)c1ccc(NC(=O)N2CCN(c3cc4c(cc3F)c(=O)c(C(=O)O)cn4C3CC3)CC2)cc1 | 103% (inactive)
O=C(c1nc2ccccc2[nH]1)C1C(c2ccc(Cl)cc2)C2CC3CCCC[C@H]3N2[C@@]12C(=O)Nc1cc(Cl)ccc12 (stereo partly specified) | 62.2% (inactive)
O=C(NCCNc1nccc(-c2c(-c3cccc(F)c3)nc3sccn23)n1)c1ccc(Cl)cc1 | 66.3% (inactive)
O=C(CCN1CCCC1)Nc1ccc2c(NCCCc3ccccc3)c3ccccc3nc2c1 | 16.6% (inactive)
N#CC1=C(/N=C/c2ccccc2)Oc2c(ccc3ccccc23)C1c1ccc([N+](=O)[O-])cc1 (stereo unspecified) | 93.8% (inactive)
Brc1ccc(Nc2csc(-c3ccccn3)n2)cc1 | 84.1% (inactive)
COc1cc(/C(C)=C(\c2ccc(Cl)cc2)c2ccc(OCCN3CCCC3)cc2)ccc1F | 71% (inactive)
CC(=O)N1c2ccccc2NC2=C(C(=O)NC2(C)C)C1c1ccco1 (stereo unspecified) | 94.9% (inactive)
CCOC(=O)CSc1nc2ccccc2c(=O)n1Cc1ccc(S(N)(=O)=O)cc1 | 99.7% (inactive)

Structure (SMILES) | growth
CCCCOc1ccc(/C(C)=N/Nc2cc(C)nc3ccc(Br)cc23)cc1 | 103% (inactive)
COc1cc2c(c(O)c1Cl)C(=O)c1c(O)cc(C[C@H](C)O)cc1[C@H]2[C@H]1c2cc(C[C@H](C)O)cc(O)c2C(=O)c2c1cc(OC)c(Cl)c2O | 17.7% (inactive)
O=C(c1ccccc1)N1N=C(c2ccc(-n3ccc(C(F)(F)F)n3)c(F)c2)CC1c1ccc[nH]1 (stereo unspecified) | 98.7% (inactive)
O=C(Nc1ccc(-c2ccc3c(c2)NC(=O)/C3=C\c2ccc[nH]2)cc1)NC1CC1 | 80.2% (inactive)
O=c1ccc(-c2nc(N3CCOCC3)c3ccccc3n2)c[nH]1 | 92.3% (inactive)
COc1cc(/C=C\C(=O)O)ccc1OCc1ccccc1 | 117% (inactive)
COc1ccc(C(C)=O)c(OC)c1 | 124% (inactive)
NC1=NN=C(N)C1=Cc1cc2ccccc2n2nnnc12 | 105% (inactive)
C=C1C(=O)O[C@H]2[C@H]1CC/C(CNC(=O)/C=C/c1cccc(OC)c1)=C\CC[C@@]1(C)O[C@@H]21 | 72.6% (inactive)
CNC(=O)c1cc(Cn2nc(C)c(NC(=O)Nc3ccc(Cl)c(C(F)(F)F)c3)c2C)ccn1 | 94.5% (inactive)
Cc1ccc(/C=N/NC(=O)CSc2nc3ccccc3c(=O)n2Cc2ccc(S(N)(=O)=O)cc2)cc1 | 102% (inactive)
O=C(Cc1ccc(/C=C/C(=O)c2ncc[nH]2)cc1)Nc1ccc(Cl)cc1 | 42.8% (inactive)
CCCOC(=O)N[C@H]1CCc2c(Cl)c(OC)c(OC)c(OC)c2-c2ccc(SC)c(=O)cc21 | 31.8% (inactive)
O=S(=O)(NCCCNc1nccc(-c2c(-c3cccc(O)c3)nc3occn23)n1)c1ccc(Cl)cc1 | 103% (inactive)
COc1cc2c(=O)n(CCN(C)C)c3c4cc5c(cc4ccc3c2cc1OC)OCO5 | -15.7% (active)
C=CC(=O)N[C@@H](/C=C/C(=O)OCC)Cc1ccc(-c2cc(Cl)cc(Cl)c2)cc1 | 58.9% (inactive)
NC(=NCCCOc1ccc(F)cc1)Nc1ccc(I)cc1 | 88% (inactive)
Cc1cc2nc3c4cccc(O)c4n(CCN(C)C)c3nc2cc1C | 38% (inactive)
Oc1ccc(C(c2ccc(O)cc2)c2ccc(Br)cn2)cc1 | -27.3% (active)

tested on: HOP-62 NSCLC; assay: as above; details: 10 µM unless noted

Structure (SMILES) | growth
COc1cc(C=O)ccc1OC1OC(COC(C)=O)C(OC(C)=O)C(OC(C)=O)C1OC(C)=O (stereo unspecified) | 94% (inactive)
CC1=CCC(OC(=O)C(C)(O)CCC(O)(C(=O)OC2(C)C=CC(O)(C(C)C)CC2)C(C)C)(C(C)C)CC1 (stereo unspecified) | 99.8% (inactive)
CC(=O)Nc1cccc(-c2ccc3c(c2)NC(=O)/C3=C\c2ccc[nH]2)c1 | 55.3% (inactive)
CC(C)(C)c1ccc(NS(=O)(=O)c2ccc3nc(NC(=O)c4cnccn4)[nH]c3c2)cc1 | 53.4% (inactive)
CC(C)(C)c1cc(/C=N/NC(=O)c2ccccc2NC(=O)c2cccs2)c(O)c(C(C)(C)C)c1 | 20.7% (inactive)
C#CCNC(=O)[C@H](Cc1ccccc1)NC(=O)[C@]12CC[C@@H](C(=C)C)[C@@H]1[C@H]1CC[C@@H]3[C@@]4(C)CCC(=O)C(C)(C)[C@@H]4CC[C@@]3(C)[C@]1(C)CC2 | 77.1% (inactive)
CCCCCCNC(=O)Oc1ccc(/C(=C(\C)c2ccccc2)c2ccc(OCCCN(C)C)cc2)cc1 | 98.3% (inactive)
CC(=O)Nc1ccc(-c2ccc3c(c2)NC(=O)/C3=C\c2ccc[nH]2)cc1 | 95.7% (inactive)
CCCCOc1ccc(/C=N/Nc2cc(C)nc3ccc(Br)cc23)cc1 | 82.5% (inactive)
COc1cc(/C(C)=C(\c2ccc(Cl)cc2)c2ccc(OCCN(C)C)cc2)ccc1F | 87.6% (inactive)
O=C(/C=C/c1ccc(Cl)cc1)c1ccc(NC(=O)N2CCN(c3cc4c(cc3F)c(=O)c(C(=O)O)cn4C3CC3)CC2)cc1 | 106% (inactive)
O=C(c1nc2ccccc2[nH]1)C1C(c2ccc(Cl)cc2)C2CC3CCCC[C@H]3N2[C@@]12C(=O)Nc1cc(Cl)ccc12 (stereo partly specified) | 68.7% (inactive)
O=C(NCCNc1nccc(-c2c(-c3cccc(F)c3)nc3sccn23)n1)c1ccc(Cl)cc1 | 91.9% (inactive)
O=C(CCN1CCCC1)Nc1ccc2c(NCCCc3ccccc3)c3ccccc3nc2c1 | 24.7% (inactive)
N#CC1=C(/N=C/c2ccccc2)Oc2c(ccc3ccccc23)C1c1ccc([N+](=O)[O-])cc1 (stereo unspecified) | 89.1% (inactive)
Brc1ccc(Nc2csc(-c3ccccn3)n2)cc1 | 88.2% (inactive)
COc1cc(/C(C)=C(\c2ccc(Cl)cc2)c2ccc(OCCN3CCCC3)cc2)ccc1F | 87.2% (inactive)
CC(=O)N1c2ccccc2NC2=C(C(=O)NC2(C)C)C1c1ccco1 (stereo unspecified) | 112% (inactive)
CCOC(=O)CSc1nc2ccccc2c(=O)n1Cc1ccc(S(N)(=O)=O)cc1 | 95.5% (inactive)

Structure (SMILES) | growth
CCCCOc1ccc(/C(C)=N/Nc2cc(C)nc3ccc(Br)cc23)cc1 | 88.7% (inactive)
COc1cc2c(c(O)c1Cl)C(=O)c1c(O)cc(C[C@H](C)O)cc1[C@H]2[C@H]1c2cc(C[C@H](C)O)cc(O)c2C(=O)c2c1cc(OC)c(Cl)c2O | 12.4% (inactive)
O=C(c1ccccc1)N1N=C(c2ccc(-n3ccc(C(F)(F)F)n3)c(F)c2)CC1c1ccc[nH]1 (stereo unspecified) | 122% (inactive)
O=C(Nc1ccc(-c2ccc3c(c2)NC(=O)/C3=C\c2ccc[nH]2)cc1)NC1CC1 | 113% (inactive)
O=c1ccc(-c2nc(N3CCOCC3)c3ccccc3n2)c[nH]1 | 99.6% (inactive)
COc1cc(/C=C\C(=O)O)ccc1OCc1ccccc1 | 99% (inactive)
COc1ccc(C(C)=O)c(OC)c1 | 103% (inactive)
NC1=NN=C(N)C1=Cc1cc2ccccc2n2nnnc12 | 96.8% (inactive)
C=C1C(=O)O[C@H]2[C@H]1CC/C(CNC(=O)/C=C/c1cccc(OC)c1)=C\CC[C@@]1(C)O[C@@H]21 | 68.7% (inactive)
CNC(=O)c1cc(Cn2nc(C)c(NC(=O)Nc3ccc(Cl)c(C(F)(F)F)c3)c2C)ccn1 | 93.4% (inactive)
Cc1ccc(/C=N/NC(=O)CSc2nc3ccccc3c(=O)n2Cc2ccc(S(N)(=O)=O)cc2)cc1 | 85.7% (inactive)
O=C(Cc1ccc(/C=C/C(=O)c2ncc[nH]2)cc1)Nc1ccc(Cl)cc1 | 8.21% (active)
CCCOC(=O)N[C@H]1CCc2c(Cl)c(OC)c(OC)c(OC)c2-c2ccc(SC)c(=O)cc21 | 40.5% (inactive)
O=S(=O)(NCCCNc1nccc(-c2c(-c3cccc(O)c3)nc3occn23)n1)c1ccc(Cl)cc1 | 114% (inactive)
COc1cc2c(=O)n(CCN(C)C)c3c4cc5c(cc4ccc3c2cc1OC)OCO5 | -5.77% (active)
C=CC(=O)N[C@@H](/C=C/C(=O)OCC)Cc1ccc(-c2cc(Cl)cc(Cl)c2)cc1 | 36% (inactive)
NC(=NCCCOc1ccc(F)cc1)Nc1ccc(I)cc1 | 80.4% (inactive)
Cc1cc2nc3c4cccc(O)c4n(CCN(C)C)c3nc2cc1C | 31.7% (inactive)
Oc1ccc(C(c2ccc(O)cc2)c2ccc(Br)cn2)cc1 | 77.5% (inactive)
